A selection: hits, their analogues and other compounds. The true share with any hit is near 12%.
JMJD2A Tudor = inhibitors of human JMJD2A Tudor domain. O75164. AlphaScreen JMJD2A-Tudor / H3K4me3 peptide binding. Potency, µM (top dose mostly 114 µM), for the others: at the top dose activity change, negative = inhibition, hits mostly inhibitors. 4.4% of 390,000 active. AID 504339; also: % is scaled to controls: 0 for no effect and ±100 for the full control effect; nearly all actives have a fitted effect of over 50% in size
HP1b chromo inh = HP1-beta chromodomain-methylated histone interaction inhibition | AlphaScreen HP1-beta / biotin-H3K9me3 peptide binding | 0.56% of 390,000 active | AID 540317 | Potency, µM (doses to about 114 µM), for inactives: at the highest dose activity change, negative = inhibition, most hits filed as inhibitors; also: nearly all actives have a fitted effect of over 70% in size
Target sequence (P83916 whole entry, looked up): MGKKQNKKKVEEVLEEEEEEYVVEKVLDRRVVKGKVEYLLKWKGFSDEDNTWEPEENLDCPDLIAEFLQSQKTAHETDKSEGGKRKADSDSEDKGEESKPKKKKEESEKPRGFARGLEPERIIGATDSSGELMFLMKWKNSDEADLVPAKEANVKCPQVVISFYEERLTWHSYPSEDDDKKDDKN
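HP1-beta protein (50 nM final) preincubated 30 min at room temperature with biotinylated H3(1-18)K9me3 peptide (50 nM) in PBS pH 7.4, 0.01% Tween-20, then compound added for 30 min. AlphaScreen streptavidin donor/nickel chelate acceptor beads (10 ug/mL final), 30 min dark, luminescence read.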
BAZ2B block = BAZ2B (human) inhibition. Q9UIF8. AlphaScreen BAZ2B-H3K14Ac peptide displacement. Potency, µM (series often up to 114 µM), for inactives: at the top dose activity change, negative = inhibition, most hits filed as inhibitors. 4.4% of 360,000 active. AID 504333; also: % is scaled to controls: 0 for no effect and ±100 for the full control effect; nearly all actives have a fitted effect of over 60% in size
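In this displacement format the biotinylated H3(5-23) peptide acetylated at Lys14 serves as ligand at 50 nM, with BAZ2B at 50 nM in PBS pH 7.4 containing 0.01% Tween-20. Donor and acceptor beads are 10 ug/mL final.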
G9a block = blocks human histone lysine methyltransferase G9a | 8.8% of 350,000 active | Potency, µM (doses to about 102 µM), for inactives: at the top dose activity, negative = inhibition, most hits filed as inhibitors | AID 504332 | Q96KQ7 | G9a H3K9 monomethylation, AlphaScreen, 2 h; also: % is scaled to controls: 0 for no effect and ±100 for the full control effect; nearly all actives have a fitted effect of over 75% in size
Target sequence (Q96KQ7 913-1193 limits assumed): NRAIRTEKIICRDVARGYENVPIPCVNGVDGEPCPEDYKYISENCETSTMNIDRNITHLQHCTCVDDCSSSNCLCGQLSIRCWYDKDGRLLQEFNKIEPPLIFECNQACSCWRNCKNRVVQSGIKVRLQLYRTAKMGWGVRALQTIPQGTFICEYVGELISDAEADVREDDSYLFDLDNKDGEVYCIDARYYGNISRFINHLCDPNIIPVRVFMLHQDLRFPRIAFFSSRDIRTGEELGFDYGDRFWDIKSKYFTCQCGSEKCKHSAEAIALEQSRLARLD
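AlphaScreen read-out: biotin-H3K9 peptide (500 nM) methylation by 20 nM enzyme with 20 uM SAM, 2 h at room temperature after 15 min compound preincubation; anti-monomethyl H3K9 antibody plus donor/acceptor beads, 10 min dark.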
Sfp inh = inhibitors of Bacillus subtilis Sfp phosphopantetheinyl transferase; Biochemical Sfp PPTase activity, qHTS; Potency, µM, inactives show largest response in the series, negative = inhibition, actives largely listed as inhibitors; 3.5% of 310,000 active;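 also: the enzyme is Sfp with the accession as filed and its product quenches rhodamine fluorescence; 0% = enzyme reaction without inhibitor and -100% = no enzyme wells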
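Step 1, compound plus 15 nM Sfp-PPTase, 15 min, room temperature. Step 2, add rhodamine-CoA (5 uM) and BHQ-2-YbbR (12.5 uM). Step 3, read 525/598 nm fluorescence at 0 and 30 min.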
L3MBTL1 inh = inhibitors of human L3MBTL1. Q9Y468. AlphaScreen L3MBTL1–H3K9me1 peptide binding. Potency, µM (top dose mostly 57.1 µM), for the others: top-dose activity, negative = inhibition, hits mostly inhibitors. 0.66% of 230,000 active. AID 485360; also: % is scaled to controls: 0 for no effect and ±100 for the full control effect; nearly all actives have a fitted effect of over 60% in size
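First, the protein-peptide complex forms for 30 min at room temperature (L3MBTL1 50 nM, biotinylated H3K9me1 peptide 75 nM). Next, compounds are pin-transferred and incubated 30 min. Finally, AlphaScreen beads are added and read after 30 min.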
An asterisk follows results filed as active; ? = inconclusive; . = not tested or not shown; [ ] = dose if it differs, or a comment. Calls follow the shape of the dose curve; as a rule, active = well fitted curve in the direction sought with a large enough effect; inconclusive = small, poorly fitted or top-dose-only effect, or another doubt; inactive = no such curve, though single readings can be large; an effect the other way counts as inactive or inconclusive. Potency is read from the fitted curve at half-maximal effect.

SMILES	JMJD2A Tudor	HP1b chromo inh	BAZ2B block	G9a block	Sfp inh	L3MBTL1 inh
Cc1nc(C(=O)O)nn1-c1cc(Cl)ccc1Cl	-11%	30%	?	45µM*	18%	11%
COc1ccc(NC(=O)c2oc3ccccc3c2NC(=O)Cc2coc3c(C)c(C)ccc23)cc1	-5%	32%	-3%	-4%[59 µM]	.	.
CC(C)NCC(O)c1ccc2ccccc2c1 (stereo unspecified)	-6%	45%	11%	-49%[59 µM]	13%	-5%
O=S(=O)(NC1CCSc2ccccc21)c1ccccc1 (stereo unspecified)	-7%	-18%	7%	22%	14%	.
COc1cc(OC)cc(-c2sc3ccc(OC)cc3c2C#CC2(N)CCCCC2)c1	-16%	28%	.	.	.	-2%
C#CCOCCOCCOCCNc1nc(N2CCOCC2)nc(N2CCN(C(=O)[C@H](CCCCN)n3cc([C@@H](N)CC(C)C)nn3)CC2)n1	-26%	48%	-37%	?	25%	2%
CC1CCCN(c2ncnc3c2cnn3-c2ccccc2)C1 (stereo unspecified)	16%	134%	24%	43%[59 µM]	89µM*	.
O=C(CSC1=NCCS1)Nc1nc2c(s1)CCCC2	-35%	-10%	?	40µM*	56µM*	-23%
CCOC(=O)C1Nc2ccccc2C2C(O)C(O)CC12 (stereo unspecified)	50µM*	-14%	.	.	.	.
COc1cccc(OCC(=O)N(C)Cc2nc(-c3cccc(C)c3)no2)c1	2%	55%	-6%	24%[59 µM]	-8%	.
CCOC(=O)c1c[nH]n(-c2ccccc2)c1=O	-8%	31%	-6%	-36%	-5%	.
O=C(CC1C(=O)NCCN1CC1CCCCC1)NCc1ccc(F)cc1F (stereo unspecified)	-13%	38%	1%	.	5%	6%
Cc1ccc(C(=O)CSc2cc(C)nc(SCC(=O)c3ccccc3)n2)cc1	22%	56%	-4%	33%[12.7 µM]	6%	.
Cc1[nH][nH]c(=O)c1C(c1c(C)[nH][nH]c1=O)c1cn(Cc2cccc3ccccc23)c2ccccc12	-27%[11.4 µM]	28µM*	?	45µM*	-15%	?
COc1ccccc1CNC(=O)CS(=O)Cc1nc(-c2ccccc2C)oc1C (stereo unspecified)	-23%	13%	-25%	79µM*	3%	.
CCCCCCCCCCCCCCCCCCOCC(O)CO (stereo unspecified)	.	.	.	24%[59 µM]	31%	.
CCc1cc(-c2n[nH]c(=S)n2C(C)c2ccccc2)cs1 (stereo unspecified)	-35%	20%	6%	10µM*	-19%	-13%
O=C(Nc1c(C(=O)O)[nH]c2ccc(F)cc12)c1cccc(C(F)(F)F)c1	79µM*	?	-38%	?	8%	-9%
COc1cc(OC)c(/C=N/NC(=O)c2ccncc2)c(OC)c1	4µM*	16%	9%	3%	-11%	-1%
Cc1ccc(/C=C2\CCCC3=C2NC(=S)NC3c2ccc(C)cc2)cc1 (stereo unspecified)	?	-15%	?	8.9µM*	25µM*	-6%
COc1cc(NC(=O)CN(c2cc(C)cc(C)c2)S(=O)(=O)c2c(C)[nH]c(=O)[nH]c2=O)cc(OC)c1	-9%	56%	?	8%	4%	.
CCC(C)C(NC(N)=O)C(=O)Nc1ccc(C)c(Cl)c1 (stereo unspecified)	-10%	40%	-11%	8.9µM*	-14%	3%
N#Cc1c2nc3ccccc3nc2n2cc(NC(=O)c3ccc(F)cc3)ccc12	18µM*	-19%	?	3.2µM*	?	-45%
OC(COc1ccccc1)CN1CCCCC1 (stereo unspecified)	-1%	16%	.	.	.	.
CCN(CC)CCn1c2c(c(SCC(=O)Nc3ccc4c(c3)OCO4)nc1=O)CCC2	3%	18%	-18%	35µM*	.	0%
COc1ccc(-c2nc(CS(=O)(=O)CC(=O)Nc3cccc(C(C)=O)c3)c(C)o2)cc1	-30%	21%	-10%	20µM*	0%	.
